Bioassay records deposited in PubChem BioAssay by several laboratories.
PostGolgi ctrl: inhibits growth of the yeast control strain | 98,000 tested, 5% active | inhibition, % at 10 µM | AID 738 | efflux-deficient yeast background strain, growth absorbance A615, 16 h
CYP2C9 inh: human CYP2C9 inhibition; P11712; CYP2C9 Supersomes, luciferin-H conversion, luminescence; inhibition, % at 5 µM; 96,000 tested, 20% active; AID 777;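 active means blocking of liver enzyme CYP2C9 beyond about 50% at 5 µM, limit read from the data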
Target sequence (P11712 whole entry, looked up): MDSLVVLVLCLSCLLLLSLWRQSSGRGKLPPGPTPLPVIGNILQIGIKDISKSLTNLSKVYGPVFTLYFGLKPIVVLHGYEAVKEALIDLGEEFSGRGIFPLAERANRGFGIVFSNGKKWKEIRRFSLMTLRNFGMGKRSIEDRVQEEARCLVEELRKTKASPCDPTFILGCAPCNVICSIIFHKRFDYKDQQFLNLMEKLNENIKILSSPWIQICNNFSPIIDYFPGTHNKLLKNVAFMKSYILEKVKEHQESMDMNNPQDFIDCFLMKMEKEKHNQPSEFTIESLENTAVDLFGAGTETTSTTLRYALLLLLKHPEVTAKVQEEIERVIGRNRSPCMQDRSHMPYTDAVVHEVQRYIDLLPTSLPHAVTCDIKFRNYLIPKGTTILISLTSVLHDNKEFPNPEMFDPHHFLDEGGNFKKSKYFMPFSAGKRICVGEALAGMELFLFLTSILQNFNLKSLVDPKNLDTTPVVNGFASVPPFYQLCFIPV
PostGolgi yeast: growth inhibition of a yeast mutant, post-Golgi transport screen. post-Golgi transport phenotypic cell assay. inhibition, % at 10 µM. 98,000 tested, 0.9% active. AID 739;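 further: yeast cells grown in 1536-well plates; yeast grown about 18 h at 30C before absorbance read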
CYP2C19 activ: increases human CYP2C19 enzyme activity; recombinant CYP2C19, luciferin-H EGE luminescence; hits give high values; 0 = fully inhibited enzyme, 1 = untreated enzyme; 96,000 tested, under 10 active; activation factor at 5 µM; P33261;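 active means activation factor of at least 2 at 5 µM in the primary screen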;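 further: 0 = wells with 2.5 mM tranylcypromine and 1 = vehicle-only wells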
CYP2C9 act: CYP2C9 (human) activation | P11712 | 96,000 tested, 1.4% active | recombinant CYP2C9, luciferin-H conversion, luminescence; hits give high values; factor 1 = untreated enzyme, 0 = blocked | activation factor at 5 µM;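 active means activation factor of 2 or more for CYP2C9 at a 5 µM dose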;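 further: 0 = sulfaphenazole-blocked wells and 1 = vehicle-only wells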
CYP2C19 inhib: human CYP2C19 inhibition | P33261 | inhibition, % at 5 µM | 96,000 tested, 21% active | CYP2C19 Supersomes, luciferin-H EGE luminescence, 30 min | AID 778;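 active means CYP2C19 inhibition above a set limit at 5 µM in the primary screen, cut at about 50% in these data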;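 further: plate controls were negative control wells for no effect and 2.5 mM tranylcypromine positive control for full effect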
* hit, by the source's call; nt = no result given. Sampled rows, rich in hits. Any-hit rate of the full collection: about 32%. Unless noted, no stated cut-off is given here; in the data, active means inhibition above about 30%; inactive means the rest.

SMILES	PostGolgi ctrl	CYP2C9 inh	PostGolgi yeast	CYP2C19 activ	CYP2C9 act	CYP2C19 inhib
CC(=O)Nc1cccc(N(C)C)c1	20.5	-1.2	9.5	1	1	-1.0
CC1CC(C)CN(CCCNC(=O)c2ccc3c(c2)NC(=O)C(N2CCCCC2)S3)C1 (configuration not stated)	2.5	1.6	21.1	1.1	1	-5.5
COc1cc(SC)ccc1C(=O)Nc1ccccc1	16.0	-25.1	6.9	1.4	1.3	-37.4
O=C(c1cccc(OC(F)F)c1)N1CCN(c2ncccn2)CC1	6.6	67.5*	5.5	0.5	0.3	47.6
CC(C)OC(=O)CC(=O)CSc1nc2c(cc1C#N)CCCC2	2.1	29.3	-5.0	0.8	0.7	15.5
CCOC(=O)/C(C#N)=C1/C=Nc2ccccc2N1	40.7*	21.5	-2.8	0.9	0.8	7.4
CCOc1ccccc1CNC(=O)Cn1c(=O)oc2ccccc21	-5.8	-22.7	-4.9	0.6	1.2	36.7
CSc1nc2sc(-c3ccccc3)cc2c(=O)n1N	12.8	77.6*	-5.8	0.3	0.2	69.0*
Cc1cc(C(=O)NNC(=S)NCC2CCCO2)cs1 (configuration not stated)	3.8	-20.7	-7.8	0.5	1.2	51.5*
CC12CCC(C(=O)NCc3ccco3)(OC1=O)C2(C)C (configuration not stated)	1.6	-6.4	0.3	0.9	1.1	7.1
Cc1ccc(OCc2nnc(SCC(=O)CC(=O)Nc3ccccc3)o2)cc1	33.0*	49.1	-9.3	0.8	0.5	22.3
CCCCCCCc1c(C)nc(N2CCOCC2)[nH]c1=O	21.0	74.2*	-9.7	0.5	0.3	50.6*
C=CCN(C(=O)CNC(=O)c1ccco1)C(C(=O)NC1CCCCC1)c1ccc(OC)cc1OC (configuration not stated)	-0.8	45.8	21.1	0.5	0.5	46.5
Cc1nc(Sc2nnnn2-c2ccccc2)c(C#N)c(C)c1C	5.5	10.8	-0.2	0.4	0.9	58.9*
Cn1c(-c2ccc(C=O)s2)nc2ccccc21	0.9	10.8	-1.4	0.8	0.9	16.0
COc1cc(Nc2nc3ccccc3n3nnnc23)cc(OC)c1OC	5.6	68.8*	-4.2	0.7	0.3	32.3
Cc1cc(C)n(CCc2nc(-c3ccc(C)o3)cs2)n1	8.3	13.4	-5.6	0.8	0.9	18.8
CCCOc1ccc(C(O)C(CN2CCOCC2)c2ccccc2)cc1 (configuration not stated)	10.6	13.9	11.2	0.8	0.9	20.7
COc1ccc(OC)c(NC(=O)C2CCN(c3cc(-c4ccccc4)nc4ncnn34)CC2)c1	13.6	32.5	0.3	0.5	0.7	51.8*
O=C(CCCCCN1C(=O)CCC1=O)Nc1ccc2c(c1)OCCO2	12.3	26.1	-0.2	0.9	0.7	9.8
O=C(OCc1ccccc1Cl)c1ccc(-n2cnnc2)cc1	12.2	90.5*	0.0	0	0.1	97.7*
Cc1cc2cc(CNC(=O)c3ccc(S(=O)(=O)N4CCCC4)cc3)ccc2n1C	6.5	81.6*	0.2	1	0.2	4.5
CN(C)CCCNCCCNC(=O)c1ccncc1	-2.6	0.0	1.9	1.1	1	-7.9
COc1ccc(/C=C/C(=O)NCc2cn(C)nc2C)cc1COc1ccc(Cl)cc1Br	9.4	28.6	-4.1	1	0.7	3.9
CC(NC(=O)CSc1ncccn1)c1ccccc1 (configuration not stated)	2.7	6.9	2.4	0.2	0.9	78.2*
SMILES	PostGolgi ctrl	CYP2C9 inh	PostGolgi yeast	CYP2C19 activ	CYP2C9 act	CYP2C19 inhib
CS(=O)(=O)N(CC(=O)N1CCN(c2ccccc2)CC1)c1ccc(Cl)c(C(F)(F)F)c1	12.1	-82.6	-2.1	0	1.8	95.5*
COC(=O)C1=C(C)NC(=O)CC1c1ccccc1F (configuration not stated)	6.4	31.9	2.0	0.7	0.7	25.7
O=C1c2ccncc2C(=O)N1Cc1cccc(Cl)c1	2.5	13.2	-0.3	0.8	0.9	20.0
CCN(CC)S(=O)(=O)c1ccc(Br)c(OC)c1	-4.3	-85.4	-4.1	0.2	1.9	81.7*
O=C(c1cc(-c2cccc(O)c2)on1)N1CCOCC1	6.6	-17.3	5.8	0.4	1.2	58.9*
O=C(COC(=O)CCc1nc2ccccc2s1)Nc1ccc(S(=O)(=O)N2CCOCC2)cc1	nt	75.0*	nt	0.6	0.3	37.6
Cc1ccc(NC(=S)N/C(=N/S(=O)(=O)c2ccccc2)c2ccccc2)cc1	4.6	82.3*	13.5	0.8	0.2	19.7
Cc1cc(C)c2cc(CN(Cc3ccco3)C(=O)NCc3ccccc3)c(=O)[nH]c2c1	22.0	55.4*	4.8	0.7	0.4	28.1
CCOc1ccc2nc(NC(=O)CSc3ccccc3)sc2c1	2.4	35.5	-2.0	1	0.6	-1.2
Cc1ccc(-c2noc(CCC(=O)NCC3CCN(Cc4cccc(C)c4)CC3)n2)cc1	21.0	39.8	-0.2	0.7	0.6	26.9
CC(C)C(=O)N(Cc1ccc2c(c1)OCO2)Cc1ccccn1	7.0	16.4	0.0	0.2	0.8	76.2*
O=C(O)C1C2C=CC(C2)C1C(=O)Nc1nccs1 (configuration not stated)	18.2	3.8	-1.5	0.9	1	11.6
CN(C)c1ccc(S(=O)(=O)c2ccc(Cl)cc2)cc1	6.1	-5.3	-2.4	0.8	1.1	20.1
O=C(CSc1ncn[nH]1)Nc1ccc(S(=O)(=O)N2CCCC2)cc1	5.8	60.7*	8.8	0.9	0.4	10.0
CN(C)CCNC(=O)C1CC(=O)N(c2ccc(F)c(Cl)c2)C1 (configuration not stated)	-2.4	-27.6	-5.5	0.9	1.3	7.5
O=C1C2CCCN2C(c2cccs2)N1c1ccc(Cl)cc1 (configuration not stated)	4.9	17.6	0.7	0.8	0.8	22.1
O=C(OC1CCN(c2ncc(C(F)(F)F)cc2Cl)CC1)c1ccc(Cl)cc1	0.7	19.2	4.6	1	0.8	-3.6
Cc1ccc(-c2nc3cc(N)ccc3o2)cc1	-4.8	3.7	-7.2	0.8	1	24.9
Cc1cc(N2CCN(S(=O)(=O)c3ccccc3)CC2)c2ccccc2n1	-2.4	44.3	15.4	0.3	0.6	65.4*
Cc1ccc(CCC(=O)Nc2nccs2)o1	6.8	17.8	4.1	0.4	0.8	63.2*
O=S(=O)(NCCCc1ccccc1)c1ccccc1	3.2	69.6*	-1.8	0	0.3	97.8*
CSc1ccccc1C(=O)NCc1ccc2c(c1)OCO2	-2.7	11.6	-7.9	0.1	0.9	93.6*
CSc1ccc(-c2nnn(Cc3ccc(C)cc3)n2)cc1	10.5	20.3	2.7	0.4	0.8	61.5*
COc1cc2c(C#N)c(N3CCCCC3)nc(N)c2c(N)n1	18.5	23.7	-8.5	0.8	0.8	18.8
